Reference: ChEMBL document CHEMBL3988442, “University of Dundee, Small-Polar-MMV Screening Library” (2021)
For some of these results: Entries with a potency or affinity are not part of this list.

Assays:
Set-up in all cases: scale not given: direction of the effect not stated beside the values
[1] = molecular target: Protein translocase subunit SecA (Escherichia coli (strain K12)) (UniProt P10408); test: Assay to Identify E. coli SecA ATPase Inhibitors; format: functional; conditions: 30 µM
[2] = molecular target: T1, Ubiquitin-activating enzyme e1, putative (Leishmania donovani (strain BPK282A1)) (UniProt E9BSI1); test: Leishmania donovani Ubiquitin Activating Enzyme (LdE1); format: functional; conditions: 30 µM
T1 sequence (whole entry): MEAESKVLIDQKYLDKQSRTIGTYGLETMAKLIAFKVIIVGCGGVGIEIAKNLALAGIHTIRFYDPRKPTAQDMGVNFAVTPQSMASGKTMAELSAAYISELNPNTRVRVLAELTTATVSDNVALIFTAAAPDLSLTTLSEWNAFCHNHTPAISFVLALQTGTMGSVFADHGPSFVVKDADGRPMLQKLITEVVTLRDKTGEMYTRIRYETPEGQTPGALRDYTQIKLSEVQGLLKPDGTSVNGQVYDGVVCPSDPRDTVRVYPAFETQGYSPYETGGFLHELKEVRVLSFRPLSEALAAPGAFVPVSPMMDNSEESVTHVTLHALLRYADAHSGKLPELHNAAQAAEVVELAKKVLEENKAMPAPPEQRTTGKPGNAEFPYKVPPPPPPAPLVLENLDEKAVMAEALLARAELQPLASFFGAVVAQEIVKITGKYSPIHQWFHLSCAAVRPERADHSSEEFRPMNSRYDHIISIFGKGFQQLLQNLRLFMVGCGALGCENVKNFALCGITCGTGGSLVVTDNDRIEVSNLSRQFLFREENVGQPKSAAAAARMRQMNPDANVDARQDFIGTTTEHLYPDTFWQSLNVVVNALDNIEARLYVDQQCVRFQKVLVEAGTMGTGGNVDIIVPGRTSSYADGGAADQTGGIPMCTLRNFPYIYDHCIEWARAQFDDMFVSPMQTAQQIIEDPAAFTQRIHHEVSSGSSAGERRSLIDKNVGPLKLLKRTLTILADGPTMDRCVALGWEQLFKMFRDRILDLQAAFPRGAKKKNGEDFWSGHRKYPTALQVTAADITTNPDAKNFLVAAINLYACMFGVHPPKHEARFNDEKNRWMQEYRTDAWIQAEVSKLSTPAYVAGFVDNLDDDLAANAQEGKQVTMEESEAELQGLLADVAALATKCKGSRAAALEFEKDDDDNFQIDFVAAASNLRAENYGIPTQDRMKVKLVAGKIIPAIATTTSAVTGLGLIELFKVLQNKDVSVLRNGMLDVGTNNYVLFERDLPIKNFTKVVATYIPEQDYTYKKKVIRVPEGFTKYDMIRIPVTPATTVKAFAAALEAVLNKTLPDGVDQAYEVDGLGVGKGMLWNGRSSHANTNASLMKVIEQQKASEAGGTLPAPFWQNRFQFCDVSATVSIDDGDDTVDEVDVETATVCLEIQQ

[3] = molecular target: AMP-activated protein kinase, AMPK (Homo sapiens) (UniProt P54646+O43741+P54619+Q9UGJ0+Q9Y478+Q13131+Q9UGI9); test: AMP-dependent Kinase enzyme assay. An in vitro enzyme assay that detects ADP turnover that is directly proportional to AMPK activity. This uses naive AMPK that is activated during the assay with MK-8722; format: functional; conditions: 30 µM
[4] = molecular target: Sialic acid-binding Ig-like lectin 9 (Homo sapiens) (UniProt Q9Y336); test: Hs-Siglec9 ALPHAscreen SOP 20170721; conditions: 10 µM
Sialic acid-binding Ig-like lectin 9 (Homo sapiens), sequence (Q9Y336 whole entry): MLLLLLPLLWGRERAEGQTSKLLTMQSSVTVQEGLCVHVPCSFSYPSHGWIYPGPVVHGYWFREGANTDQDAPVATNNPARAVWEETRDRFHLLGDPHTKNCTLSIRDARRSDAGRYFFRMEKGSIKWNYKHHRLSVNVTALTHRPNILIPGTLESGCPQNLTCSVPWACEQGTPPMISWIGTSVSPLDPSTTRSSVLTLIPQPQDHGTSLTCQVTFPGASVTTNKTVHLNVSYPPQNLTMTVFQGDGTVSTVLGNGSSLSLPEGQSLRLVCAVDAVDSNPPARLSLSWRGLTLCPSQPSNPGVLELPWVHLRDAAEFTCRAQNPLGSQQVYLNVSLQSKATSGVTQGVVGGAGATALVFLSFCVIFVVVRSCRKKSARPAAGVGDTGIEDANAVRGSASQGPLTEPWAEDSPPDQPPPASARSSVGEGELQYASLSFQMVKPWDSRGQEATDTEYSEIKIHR

[5] = test system: Trypanosoma cruzi; test: Trypanosoma cruzi phosphomannomutase and mannose-1-phosphate guanylyltransferase assay; format: functional; conditions: 10 µM
[6] = molecular target: T2, Arginase-2, mitochondrial (Homo sapiens) (UniProt P78540); test: in vitro enzyme assay to detect the production of urea directly proportional to the activity of Arginase II; format: functional; conditions: 33.3 µM; note: in the data most compounds retested in dose-response had high values
T2 sequence (whole entry): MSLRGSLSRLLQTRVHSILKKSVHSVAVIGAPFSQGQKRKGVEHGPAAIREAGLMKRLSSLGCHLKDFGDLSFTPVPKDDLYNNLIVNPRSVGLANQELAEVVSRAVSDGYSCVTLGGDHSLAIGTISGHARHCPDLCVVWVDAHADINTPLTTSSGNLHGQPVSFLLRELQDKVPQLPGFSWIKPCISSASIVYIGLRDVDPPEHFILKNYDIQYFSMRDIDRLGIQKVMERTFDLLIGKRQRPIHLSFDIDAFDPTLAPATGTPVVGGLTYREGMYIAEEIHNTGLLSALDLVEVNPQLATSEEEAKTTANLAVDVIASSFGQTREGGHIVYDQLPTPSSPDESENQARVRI

[7] = molecular target: T3, Proteasome subunit beta (Trypanosoma cruzi) (UniProt O96673); test: Trypanosoma cruzi proteasome chymotrypsin-like activity (TcProtChymo) assay.; note: in the data most compounds retested in dose-response had high values; format: functional; conditions: 9.37 µM
T3 sequence (whole entry): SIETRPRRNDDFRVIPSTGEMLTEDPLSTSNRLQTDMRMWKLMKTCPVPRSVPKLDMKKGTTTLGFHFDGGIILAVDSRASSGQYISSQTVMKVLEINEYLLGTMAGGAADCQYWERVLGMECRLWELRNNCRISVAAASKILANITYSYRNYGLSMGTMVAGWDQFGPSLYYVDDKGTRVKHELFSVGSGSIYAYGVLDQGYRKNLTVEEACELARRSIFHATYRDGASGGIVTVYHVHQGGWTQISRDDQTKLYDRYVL

[8] = species: Homo sapiens; test: To identify inhibition of the IFN signalling (Jak-Stat) pathway via expression of an eGFP reporter gene under the control of an IFN-stimulated response element (ISRE) containing MxA promoter.; format: functional; conditions: 30 µM
[9] = molecular target: T4, Tyrosyl-tRNA synthetase, putative (Trypanosoma cruzi (strain CL Brener)) (UniProt Q4DSP6); test: Trypanosoma cruzi tyrosyl tRNA synthetase (TcYRS) _High Tyrosine SOP; format: functional; conditions: 30 µM; note: in the data most compounds retested in dose-response had high values
T4 sequence (whole entry): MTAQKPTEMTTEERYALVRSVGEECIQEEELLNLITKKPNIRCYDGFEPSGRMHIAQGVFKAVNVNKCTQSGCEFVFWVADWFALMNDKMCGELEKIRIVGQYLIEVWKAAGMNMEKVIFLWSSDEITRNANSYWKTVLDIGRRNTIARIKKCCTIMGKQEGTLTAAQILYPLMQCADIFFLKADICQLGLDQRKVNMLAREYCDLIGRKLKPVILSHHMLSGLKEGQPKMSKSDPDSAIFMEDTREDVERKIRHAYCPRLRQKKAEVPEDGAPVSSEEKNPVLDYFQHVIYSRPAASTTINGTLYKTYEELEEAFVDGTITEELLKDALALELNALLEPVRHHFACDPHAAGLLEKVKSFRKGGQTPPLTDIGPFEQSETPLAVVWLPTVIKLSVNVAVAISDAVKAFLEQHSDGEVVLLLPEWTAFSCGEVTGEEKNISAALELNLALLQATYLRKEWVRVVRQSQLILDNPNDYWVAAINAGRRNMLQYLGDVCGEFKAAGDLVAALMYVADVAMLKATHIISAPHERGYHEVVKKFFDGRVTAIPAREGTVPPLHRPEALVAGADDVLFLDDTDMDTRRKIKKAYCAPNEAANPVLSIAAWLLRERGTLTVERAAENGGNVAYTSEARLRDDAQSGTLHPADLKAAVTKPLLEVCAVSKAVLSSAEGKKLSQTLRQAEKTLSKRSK

[10] = molecular target: T4, Tyrosyl-tRNA synthetase, putative (Trypanosoma cruzi (strain CL Brener)); test: Trypanosoma cruzi tyrosyl tRNA synthetase (TcYRS) SOP; format: functional; conditions: 30 µM
[11] = molecular target: Chromo domain-containing protein 1 (Saccharomyces cerevisiae (strain ATCC 204508 / S288c) (Baker's yeast)) (UniProt P32657); test: ScCHD-1 Enzyme Inhibition Assay; format: functional; conditions: 30 µM; note: in the data most compounds retested in dose-response had high values
Chromo domain-containing protein 1 (Saccharomyces cerevisiae (strain ATCC 204508 / S288c) (Baker's yeast)), sequence (P32657 whole entry, the tested form may be a part): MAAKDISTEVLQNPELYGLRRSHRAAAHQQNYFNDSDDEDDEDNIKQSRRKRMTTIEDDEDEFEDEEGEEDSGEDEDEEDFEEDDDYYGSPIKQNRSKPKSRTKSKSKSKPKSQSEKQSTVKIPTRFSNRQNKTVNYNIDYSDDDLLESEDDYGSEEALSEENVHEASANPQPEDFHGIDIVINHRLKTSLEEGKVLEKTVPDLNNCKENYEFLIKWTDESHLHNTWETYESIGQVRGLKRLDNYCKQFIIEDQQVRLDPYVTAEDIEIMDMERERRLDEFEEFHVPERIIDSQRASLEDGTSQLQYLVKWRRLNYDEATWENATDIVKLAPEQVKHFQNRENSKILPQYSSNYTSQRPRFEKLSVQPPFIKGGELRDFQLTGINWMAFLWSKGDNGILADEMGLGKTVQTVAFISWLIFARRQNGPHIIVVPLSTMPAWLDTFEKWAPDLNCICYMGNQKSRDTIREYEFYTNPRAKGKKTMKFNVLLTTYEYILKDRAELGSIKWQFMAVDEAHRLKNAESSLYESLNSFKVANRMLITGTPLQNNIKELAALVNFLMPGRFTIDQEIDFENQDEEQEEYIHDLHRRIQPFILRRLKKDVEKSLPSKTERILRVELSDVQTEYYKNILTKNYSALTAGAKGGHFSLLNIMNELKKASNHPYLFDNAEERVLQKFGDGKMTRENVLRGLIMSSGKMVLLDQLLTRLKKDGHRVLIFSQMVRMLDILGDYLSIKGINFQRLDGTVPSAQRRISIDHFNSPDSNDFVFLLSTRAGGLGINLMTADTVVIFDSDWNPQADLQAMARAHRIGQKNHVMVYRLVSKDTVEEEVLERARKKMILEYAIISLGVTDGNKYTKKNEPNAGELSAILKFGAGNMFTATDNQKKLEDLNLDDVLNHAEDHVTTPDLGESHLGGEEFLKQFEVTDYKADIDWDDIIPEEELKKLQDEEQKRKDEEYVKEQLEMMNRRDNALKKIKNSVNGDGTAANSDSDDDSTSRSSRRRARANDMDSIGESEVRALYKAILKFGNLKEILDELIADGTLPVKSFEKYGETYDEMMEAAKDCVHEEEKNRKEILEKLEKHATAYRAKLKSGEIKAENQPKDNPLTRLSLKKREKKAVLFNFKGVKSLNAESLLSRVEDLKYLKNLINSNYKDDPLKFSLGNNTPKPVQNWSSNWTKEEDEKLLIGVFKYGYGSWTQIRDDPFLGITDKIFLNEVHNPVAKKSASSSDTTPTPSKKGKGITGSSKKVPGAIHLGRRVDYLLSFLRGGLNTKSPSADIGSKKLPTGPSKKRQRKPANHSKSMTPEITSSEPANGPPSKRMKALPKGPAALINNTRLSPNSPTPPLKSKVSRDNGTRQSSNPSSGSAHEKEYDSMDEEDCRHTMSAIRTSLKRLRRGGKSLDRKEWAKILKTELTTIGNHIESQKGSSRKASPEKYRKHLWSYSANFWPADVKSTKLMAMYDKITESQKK

Protein translocase subunit SecA (Escherichia coli (strain K12)), sequence (P10408 whole entry): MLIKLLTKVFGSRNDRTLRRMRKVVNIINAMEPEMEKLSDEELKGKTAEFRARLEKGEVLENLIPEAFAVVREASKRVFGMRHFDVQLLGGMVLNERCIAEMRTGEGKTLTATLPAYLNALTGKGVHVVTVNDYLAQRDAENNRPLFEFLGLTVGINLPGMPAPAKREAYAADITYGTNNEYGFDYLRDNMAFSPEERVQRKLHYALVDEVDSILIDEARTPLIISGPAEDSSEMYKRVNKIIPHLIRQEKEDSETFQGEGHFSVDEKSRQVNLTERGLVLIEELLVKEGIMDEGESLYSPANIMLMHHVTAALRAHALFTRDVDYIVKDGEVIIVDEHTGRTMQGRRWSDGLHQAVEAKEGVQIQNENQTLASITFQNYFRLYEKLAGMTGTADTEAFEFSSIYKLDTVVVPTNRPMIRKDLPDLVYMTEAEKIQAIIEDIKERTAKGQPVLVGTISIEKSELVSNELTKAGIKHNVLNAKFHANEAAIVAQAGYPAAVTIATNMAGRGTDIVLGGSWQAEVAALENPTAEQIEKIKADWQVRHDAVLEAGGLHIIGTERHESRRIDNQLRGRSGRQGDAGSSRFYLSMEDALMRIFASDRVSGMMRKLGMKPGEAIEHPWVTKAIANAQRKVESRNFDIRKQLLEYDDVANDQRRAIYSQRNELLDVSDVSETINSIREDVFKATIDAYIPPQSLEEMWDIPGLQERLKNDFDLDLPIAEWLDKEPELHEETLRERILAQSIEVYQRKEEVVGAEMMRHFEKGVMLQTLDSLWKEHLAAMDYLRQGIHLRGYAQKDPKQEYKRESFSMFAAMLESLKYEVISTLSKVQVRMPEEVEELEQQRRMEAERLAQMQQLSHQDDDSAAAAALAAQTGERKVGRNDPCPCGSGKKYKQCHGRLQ

Row | Compound | Percent Effect [1] | Percent Effect [2] | Percent Effect [3] | Percent Effect [4] | Percent Effect [5] | Percent Effect [6] | Percent Effect [7] | Percent Effect [8] | Percent Effect [9] | Percent Effect [10] | Percent Effect [11]
1 | CCNC(=O)[C@@H]1C[C@H](NC(=O)c2cncnc2C)CN1CCCSC | -2.84% | 5.48% | -7.63% | 3.4% | 3.17% | -3.59% | 9.68% | -11.3% | 4.17% | 13.6% | -0.349%
2 | O=C(C1CCC1)N1CCN(c2snc3ccccc23)CC1 | -4.56% | 1.27% | 21% | -7.26% | -0.718% | 9.25% | 5.83% | 25.3% | -4.17% | -12.7% | -2%
3 | CCOCCCC(=O)NCCC(=O)N1CCN(c2ccccn2)CC1 | -3.47% | 7.89% | 4.17% | 5.65% | -3.99% | -4.73% | 13.3% | 2.43% | 5.32% | 13% | -4.16%
4 | COCCC1(CO)CCCN(Cc2ccc(F)c(C)c2)C1 (stereo unspecified) | -3.62% | 0% | -3.75% | -6.12% | -0.88% | -1.24% | 2.15% | -4.5% | 3.23% | 1.24% | 2.9%
5 | O=C(c1cc(Cl)cc(Cl)c1)N1CCN(c2nccs2)CC1 | -2.62% | 13.7% | 5.26% | 6.34% | 0.588% | 10.4% | 19.2% | 0.362% | 4.3% | 20% | -10.5%
6 | CSc1ccc(NS(=O)(=O)c2cnn(C)c2)cn1 | -5.12% | 8.22% | -0.942% | 42.3% | 3.57% | -4.39% | 0.0856% | -19.3% | 4.17% | 13.6% | -2.22%
7 | Cc1ccc(C2CCCCCN2Cc2cn(C)nc2C)cc1 (stereo unspecified) | -2.53% | 5.2% | 1.3% | 6.91% | 4.83% | 1.94% | 5.92% | -15% | 8.47% | 19.2% | -11.2%
8 | CCN(CCn1cccn1)Cc1nc(-c2ccccc2F)oc1C | -1.08% | -6.94% | -5.26% | -5.94% | -0.68% | -0.883% | 5.61% | 7.62% | 1.05% | 0% | 2.51%
9 | Cc1cc(C)n(CC2CCCN2C(=O)c2cc[nH]n2)n1 (stereo unspecified) | -7.68% | 16.5% | -4.09% | -3.12% | 0.923% | 0.215% | 8.58% | -2.4% | 7.29% | 17.7% | -34.4%
10 | COc1ccc(C2C3=C(COC3=O)Nc3[nH]nc(C)c32)cc1OC (stereo unspecified) | 2.08% | 6.67% | 9.48% | -1.62% | -6.68% | -10.7% | 12.8% | 8.17% | 5.29% | 10.3% | -11%
11 | CC(=O)N1CCN(C(=O)CCCc2nc(C(C)C)no2)CC1 | -1.74% | 15.2% | 2.62% | -11.8% | -10.1% | 4.56% | 8.44% | 37.4% | -0.493% | -1.27% | -5.47%
